From PubChem BioAssay (NCATS) come the findings set out here.

Inconclusive results are not listed. Where a call stands in place of a potency, no number is given. Active and inactive are the calls of the source. Calls follow the shape of the dose curve; as a rule, active = well fitted curve in the direction sought with a large enough effect; inconclusive = small, poorly fitted or top-dose-only effect, or another doubt; inactive = no such curve, though single readings can be large; an effect the other way counts as inactive or inconclusive.
Also: nearly all actives have a fitted effect of over 70% in size.
Potency is read from the fitted curve at half-maximal effect.

A short description of the first assay: Primary qHTS for inhibitors of nuclear receptor binding SET domain protein 2 (NSD2) in an isogenic RCH-ACV NSD2 p.E1099K mutant (9B) (AID 1645876). Conditions: RCH-ACV NSD2 E1099K (9B) viability, CellTiter-Glo, 72 h; series mostly up to 44.9 µM.
With `O=C(O)Cn1cnnn1`, the Potency result was “inactive”.

Turning to `Nc1ccc([N+](=O)[O-])c(C(F)(F)F)c1`, the Potency entry is “inactive”.

On to `CCCCCCCCCCCCCCCCCCNC(=O)OC1CCN(C(=O)OC[C@H](COC(=O)N(Cc2cccc[n+]2CC)C(=O)c2ccccc2OC)OC)CC1`, for which the Potency was 2.66 µM (active).

For `O=C1CC[C@H](C(=O)N2CCCCC2)N1`, the Potency result was “inactive”.

With `C/C(=N\O)[C@@H](C)NCC(C)(C)CN[C@H](C)/C(C)=N/O`, the Potency entry is “inactive”.

As to `COCCc1ccc(OCC2CO2)cc1` (centres undefined), the Potency entry is “inactive”.

As to `COCCc1ccccn1`, the Potency result was “inactive”.

Turning to `O=[N+]([O-])c1cncn1CCN1CCOCC1`, the Potency result is “inactive”.

Take `Cc1ccccc1N1CCN(CCc2nnc3n2CCCC3)CC1`: the Potency result is “inactive”.

Take `O=C1[C@@H]2[C@H]3CC[C@H](C3)[C@@H]2C(=O)N1CCCCN1CCN(c2ncccn2)CC1`: the Potency entry was “inactive”.

On to `CCc1cccc2c(CCO)c[nH]c12`, for which the Potency entry was “inactive”.

In the case of `CC(C)(C)C1CCC(CC2=C(O)c3ccccc3C(=O)C2=O)CC1` (centres undefined), the Potency is 7.5 µM (active).

Consider `C1=CC2C3C=CC(C3)C2C1` (centres undefined), for which the Potency result is “inactive”.

Regarding `Cc1cc(O)c(C)c(C)c1O`, the Potency result is “inactive”.

As to `Nc1nnnn1-c1ccccc1`, the Potency result is “inactive”.

As to `CCCCCOc1ccccc1/C(=C\SC)n1ccnc1`, the Potency was 13.3 µM (active).

In the case of `Cc1ccc2ccc(Cl)cc2n1`, the Potency result was “inactive”.

In the case of `O=C(O)Cc1ccccc1Oc1ccc(Cl)cc1Cl`, the Potency result was “inactive”.

`O=C1NC(c2ccccc2)(c2ccccc2)C(=O)N1COP(=O)(O)O`: the Potency result was “inactive”.

Consider `Cc1cccc(C)c1NC(=O)c1ccc(N)cc1`, for which the Potency entry was “inactive”.

As to `NC(=O)COCCN1CCN(C(c2ccccc2)c2ccc(Cl)cc2)CC1` (centres undefined), the Potency result is “inactive”.

Consider `Brc1ccccc1-c1ccccc1`, for which the Potency result is “inactive”.

Consider `CO/N=C(\C(=O)O)c1csc(NC(=O)CCl)n1`, for which the Potency result was “inactive”.

For the compound `CCCC(=O)Nc1ccc(O)c(C(C)=O)c1`, the Potency entry was “inactive”.

For the compound `CC1CC(=O)NN=C1c1ccc(NCC(C)(C)NCC(O)COc2cc(Cl)ccc2C#N)cc1` (centres undefined), the Potency entry is “inactive”.

As for `Cc1cc2nc3ccc(=[N+](C)C)cc-3sc2cc1N`, the Potency was 1.33 µM (active).

In the case of `O=P(O)(O)OCC(O)CO` (centres undefined), the Potency result is “inactive”.

For the compound `O=C(c1ccco1)N1CCNCC1`, the Potency entry was “inactive”.

Turning to `Cc1ccc(/C=N/n2c(-c3ccccc3)csc2=S)cc1`, the Potency result was “inactive”.

`C[C@H](N)C(=O)N[C@@H](C)C(=O)NC1[C@H]2CN(c3nc4c(cc3F)c(=O)c(C(=O)O)cn4-c3ccc(F)cc3F)C[C@@H]12` (some centres undefined): the Potency is 7.5 µM (active).

As for `CCn1ccc(NS(=O)(=O)c2ccc(N)cc2)nc1=O`, the Potency result was “inactive”.

On to `Nc1c[n+](N2CCOCC2)no1`, for which the Potency result is “inactive”.

With `COC(=O)c1cc(Cl)ccc1NS(=O)(=O)C(F)(F)F`, the Potency result is “inactive”.

Turning to `COC(=O)c1cc(Cl)c(NC(C)=O)cc1OC`, the Potency entry was “inactive”.

As to `CC(=O)N[C@@H](CCC(N)=O)C(=O)O`, the Potency result was “inactive”.

For the compound `O=S(=O)(O)c1ccc2nc(-c3ccccc3)[nH]c2c1`, the Potency result was “inactive”.

Turning to `Nc1ccc(C(=O)N2CC3CC(CN(Cc4ccccc4)C3)C2)cc1`, the Potency result is “inactive”.

The nature of another assay: Primary qHTS for inhibitors of nuclear receptor binding SET domain protein 2 (NSD2) in an RCH-ACV wild type WT cells (2C) (AID 1645877). The settings on record: RCH-ACV (leukaemia line) NSD2 WT (2C) viability, CellTiter-Glo, 72 h; series mostly up to 44.9 µM. Background: Quantitative high-throughput screening tests each substance at several concentrations.
`O=C(O)Cn1cnnn1`: the Potency entry is “inactive”.

As for `Nc1ccc([N+](=O)[O-])c(C(F)(F)F)c1`, the Potency entry was “inactive”.

For the compound `CCCCCCCCCCCCCCCCCCNC(=O)OC1CCN(C(=O)OC[C@H](COC(=O)N(Cc2cccc[n+]2CC)C(=O)c2ccccc2OC)OC)CC1`, the Potency was 2.66 µM (active).

As for `O=C1CC[C@H](C(=O)N2CCCCC2)N1`, the Potency entry is “inactive”.

`C/C(=N\O)[C@@H](C)NCC(C)(C)CN[C@H](C)/C(C)=N/O`: the Potency entry was “inactive”.

As to `COCCc1ccc(OCC2CO2)cc1` (centres undefined), the Potency result was “inactive”.

In the case of `COCCc1ccccn1`, the Potency result was “inactive”.

With `O=[N+]([O-])c1cncn1CCN1CCOCC1`, the Potency result was “inactive”.

On to `Cc1ccccc1N1CCN(CCc2nnc3n2CCCC3)CC1`, for which the Potency result is “inactive”.

As to `O=C1[C@@H]2[C@H]3CC[C@H](C3)[C@@H]2C(=O)N1CCCCN1CCN(c2ncccn2)CC1`, the Potency result is “inactive”.

For the compound `CCc1cccc2c(CCO)c[nH]c12`, the Potency result is “inactive”.

Consider `CC(C)(C)C1CCC(CC2=C(O)c3ccccc3C(=O)C2=O)CC1` (centres undefined), for which the Potency was 9.44 µM (active).

As to `C1=CC2C3C=CC(C3)C2C1` (centres undefined), the Potency result is “inactive”.

Consider `Cc1cc(O)c(C)c(C)c1O`, for which the Potency entry was “inactive”.

For the compound `Nc1nnnn1-c1ccccc1`, the Potency result is “inactive”.

With `CCCCCOc1ccccc1/C(=C\SC)n1ccnc1`, the Potency was 13.3 µM (active).

As to `Cc1ccc2ccc(Cl)cc2n1`, the Potency entry is “inactive”.

As for `O=C(O)Cc1ccccc1Oc1ccc(Cl)cc1Cl`, the Potency entry was “inactive”.

With `O=C1NC(c2ccccc2)(c2ccccc2)C(=O)N1COP(=O)(O)O`, the Potency entry is “inactive”.

Consider `Cc1cccc(C)c1NC(=O)c1ccc(N)cc1`, for which the Potency result was “inactive”.

With `NC(=O)COCCN1CCN(C(c2ccccc2)c2ccc(Cl)cc2)CC1` (centres undefined), the Potency entry is “inactive”.

In the case of `Brc1ccccc1-c1ccccc1`, the Potency result is “inactive”.

Regarding `CO/N=C(\C(=O)O)c1csc(NC(=O)CCl)n1`, the Potency result is “inactive”.

As to `CCCC(=O)Nc1ccc(O)c(C(C)=O)c1`, the Potency result is “inactive”.

For the compound `CC1CC(=O)NN=C1c1ccc(NCC(C)(C)NCC(O)COc2cc(Cl)ccc2C#N)cc1` (centres undefined), the Potency entry was “inactive”.

As to `Cc1cc2nc3ccc(=[N+](C)C)cc-3sc2cc1N`, the Potency is 1.06 µM (active).

Turning to `O=P(O)(O)OCC(O)CO` (centres undefined), the Potency entry is “inactive”.

Take `O=C(c1ccco1)N1CCNCC1`: the Potency entry was “inactive”.

Turning to `Cc1ccc(/C=N/n2c(-c3ccccc3)csc2=S)cc1`, the Potency result is “inactive”.

For `C[C@H](N)C(=O)N[C@@H](C)C(=O)NC1[C@H]2CN(c3nc4c(cc3F)c(=O)c(C(=O)O)cn4-c3ccc(F)cc3F)C[C@@H]12` (some centres undefined), the Potency was 6.68 µM (active).

For the compound `CCn1ccc(NS(=O)(=O)c2ccc(N)cc2)nc1=O`, the Potency entry is “inactive”.

As for `Nc1c[n+](N2CCOCC2)no1`, the Potency result was “inactive”.

For `COC(=O)c1cc(Cl)ccc1NS(=O)(=O)C(F)(F)F`, the Potency entry is “inactive”.

For the compound `COC(=O)c1cc(Cl)c(NC(C)=O)cc1OC`, the Potency entry was “inactive”.

With `CC(=O)N[C@@H](CCC(N)=O)C(=O)O`, the Potency result is “inactive”.

`O=S(=O)(O)c1ccc2nc(-c3ccccc3)[nH]c2c1`: the Potency result was “inactive”.

With `Nc1ccc(C(=O)N2CC3CC(CN(Cc4ccccc4)C3)C2)cc1`, the Potency entry was “inactive”.
